# Measured values taken from PubChem BioAssay (NCI).
# About 83,000 compounds went through this panel and 20% of them were active in at least one assay; those are over-represented in the sample as a whole.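 For each line, cells grew in 96-well plates with the test compound present at a single concentration for 48 hours.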 Unmarked numbers belong to inactive results. Active and inactive are the calls of the source. Rule for the calls: active = growth percent below 10; inactive = the rest.
# How the values were obtained:
# Assay in all cases: NCI-60 one-dose screen, 48 h (100 = growth as untreated, 0 = no growth, -100 = all killed)
# NCI-H23 lung = conditions: 10 µM unless noted
# NCI-H322M lung = conditions: 10 µM unless noted
# HOP-62 NSCLC = conditions: 10 µM unless noted
# NCI-H460 lung = conditions: 10 µM unless noted
# HOP-92 NSCLC = conditions: 10 µM unless noted
# NCI-H522 lung = conditions: 10 µM
# A549/ATCC NSCLC = conditions: 10 µM unless noted
# 786-0 renal = conditions: 10 µM unless noted
Compound,growth (NCI-H23 lung),growth (NCI-H322M lung),growth (HOP-62 NSCLC),growth (NCI-H460 lung),growth (HOP-92 NSCLC),growth (NCI-H522 lung),growth (A549/ATCC NSCLC),growth (786-0 renal)
COc1cc(/C=N/NC(=O)c2cnn3c2NC(c2ccccc2)C3)ccc1OC1CCCC1 (stereo not drawn),50%,32.9%,35.1%,2.88% (active),45.7%,11.7%,40.6%,9.01% (active)
COc1ccc(/C=N\N2CCOCC2)cc1OC1CCCC1,99%,107%,97%,105%,93.1%,95.6%,99.8%,93.6%
COc1ccc(/C=N/NC(=O)c2cnn3c2NC(c2ccccc2)C3)cc1OC1CCCC1 (stereo not drawn),98.8%,101%,87.9%,100%,94%,79.5%,84.1%,98.4%
CCCCC(O)Cn1ncc(C(=O)OCC)c1NC(=O)NCc1ccccc1C(F)(F)F (stereo not drawn),98.1%,105%,93.4%,103%,84.7%,88.3%,89.1%,93.2%
Cc1ccccc1-c1cc(-c2ccc(Br)s2)[nH]c(=O)c1C#N,96.8%,97.9%,104%,106%,77.9%,93.4%,107%,97.6%
CCCCCCCCCCCCCCn1c2ccccc2c2c3c(c4c5cc(OC)ccc5oc4c21)C(=O)NC3=O,103%,106%,117%,100%,106%,98%,103%,103%
Cc1ccc(S(=O)(=O)N2CCc3ccc(O)c4c3C2Cc2ccc3c(c2-4)OCO3)cc1 (stereo not drawn),26.5%,53.2%,33.8%,8.45% (active),29.1%,-19.8% (active),18.1%,12.6%
COc1cc2oc(-c3ccc(O)cc3)cc(=O)c2c(O)c1I,99.6%,108%,126%,101%,113%,86.2%,96.7%,100%
N#Cc1c(-c2cccc(F)c2)cc(-c2ccc(Br)s2)[nH]c1=O,84.9%,87.9%,72.2%,38.6%,42.6%,35.7%,59.4%,96.3%
CCN1CCN(c2nc3ccccc3c3c(=O)c4cc(F)ccc4sc23)CC1,85.6%,81.2%,73.2%,38.5%,40.2%,76.7%,58.4%,60.6%
Cc1cccc2c(=O)c3c(sc12)c(NCCNCCO)nc1ccccc13,55.3%,37.7%,22.6%,9.95% (active),33.1%,29.1%,37.7%,52.9%
O=C1CCC(N2Cc3c(C#CCCCNC(=O)c4cc5c(o4)C(=O)c4ccccc4C5=O)cccc3C2=O)C(=O)N1 (stereo not drawn),-80.1% (active),-88.2% (active),-65.3% (active),-82% (active),52.3%,-61.2% (active),30%,49.7%
C[C@]1(CO)C[C@@H](O)C[C@]2(C)[C@@H]1CC[C@@]13C[C@@H]4[C@@H](C[C@H]12)[C@]4(C)C3,108%,103%,101%,104%,103%,101%,102%,104%
CCC(C)Oc1cc(/C=N/NC(=O)c2cnn3c2NC(c2ccccc2)C3)ccc1OC (stereo not drawn),58%,45%,37.2%,11.5%,71.8%,10.7%,43.6%,47.6%
COc1ccc(C2=NOC(CC(=O)N(CCO)CCO)C2)cc1OC1CCCC1 (stereo not drawn),99.9%,107%,102%,103%,94.1%,98.3%,95.5%,92.7%
COc1ccc(/C=N/NC(=O)c2cnn(CC(O)Cc3ccccc3)c2N)cc1OC1CCCC1 (stereo not drawn),93.2%,103%,85.5%,98.5%,86.5%,92.7%,96.3%,97.9%

Compound,growth (NCI-H23 lung),growth (NCI-H322M lung),growth (HOP-62 NSCLC),growth (NCI-H460 lung),growth (HOP-92 NSCLC),growth (NCI-H522 lung),growth (A549/ATCC NSCLC),growth (786-0 renal)
COc1cccc2c(=O)c3c(sc12)c(NCCN(C)C)nc1ccccc13,32.4%,26.2%,27.2%,-53.1% (active),-3.75% (active),29.1%,7.73% (active),28.7%
CC(=O)OC[C@H](O)[C@@]1(O)CC[C@H]2[C@@H]3CCC4=CC(=O)CC[C@]4(C)[C@H]3[C@@H](O)C[C@@]21C,103%,112%,115%,97.3%,81.7%,99.6%,83.1%,104%
O=c1oc2ccccc2cc1-c1csc(N/N=C/c2cc3ccccc3nc2Cl)n1,99.8%,103%,109%,99.7%,97.5%,93.3%,92.8%,107%
CCCCCCCC/C=C\CCCCCCCCOc1cccc(CC(=O)NCC[N+](C)(C)C)c1,83.1%,102%,62.9%,57.9%,74.2%,80.8%,90.9%,80.8%
COc1ccc(/C=N/OCC(O)CN2CCC(O)CC2)cc1OC1CCCC1 (stereo not drawn),106%,108%,103%,106%,98.2%,99.2%,101%,102%
COc1ccc(/C=N/OCC(O)CNCc2ccccc2)cc1OC1CCCC1 (stereo not drawn),106%,97.2%,93.5%,102%,79.6%,105%,93.5%,89.5%
COc1c(O)c2c3c(c1OC)-c1ccccc1CC3N(S(=O)(=O)c1ccc(C)cc1)CC2 (stereo not drawn),41.2%,53%,41.6%,23.3%,59.8%,19.9%,44.1%,75.8%
O=C1c2ccccc2-c2cn(Cc3ccccc3)c3cccc(c23)C1c1cccnc1 (stereo not drawn),45.5%,54%,36%,23.2%,76.8%,-12.4% (active),42.2%,52.2%
C=C1CC[C@@H]2[C@@](C)(CCC[C@]2(C)C(=O)O)[C@@H]1CC[C@H](CO)CCO,102%,101%,100%,113%,90%,85.6%,102%,99.3%
Cc1ccc(S(=O)(=O)N2CCc3ccc(O)c4c3C2CCc2ccccc2-4)cc1 (stereo not drawn),95.9%,99.1%,106%,108%,116%,82.4%,102%,100%
COc1ccc(S(=O)(=O)c2ccc(C(N)=O)cc2)cc1NC(=O)c1[nH]c(C)c2c1CCCCC2=O,58.7%,68.5%,38.8%,70.3%,23.6%,42.7%,87.7%,60%
COc1cc(/C=N/NC(=O)c2cnn3c2NC(c2ccccc2)C3)cc(OC)c1OC (stereo not drawn),102%,84%,71.2%,26.7%,76%,35.5%,64.8%,88%
COC(=O)c1c2c(c(C)[n+]([O-])c1C)C(=O)C=C(NCc1ccc(F)c(Cl)c1)C2=O,-65.9% (active),-38.9% (active),-51.9% (active),-38.7% (active),-42.6% (active),-39.4% (active),-47.4% (active),3.92% (active)
CN1CCN(c2ccc3nc(-c4ccc5nc(-c6ccc(C(F)(F)F)cc6)[nH]c5c4)[nH]c3c2)CC1,68.2%,80.1%,51.3%,30.9%,59.3%,64.1%,89.8%,69.6%
COC(=O)[C@@]12CC[C@@H](C)[C@]3(C[C@@H](c4ccoc4)OC3=O)[C@H]1CC[C@@H]1O[C@@]12C,96.1%,104%,94.2%,103%,92.4%,84.9%,103%,99.3%
